# Compounds with a hit are over-represented: about 3.3% of the library has one in this group of screens.
# AmpC inh no detg: inhibitors of E. coli AmpC beta-lactamase without detergent. Potency, µM (doses to about 57.1 µM), hits mostly inhibitors. P00811. AmpC nitrocefin hydrolysis, absorbance 480 nm, 0.0001% Triton. AID 485341. 330,000 compounds, 0.52% hits; also: nearly all actives have a fitted effect of over 20% in size
# Target sequence (P00811 whole entry, looked up): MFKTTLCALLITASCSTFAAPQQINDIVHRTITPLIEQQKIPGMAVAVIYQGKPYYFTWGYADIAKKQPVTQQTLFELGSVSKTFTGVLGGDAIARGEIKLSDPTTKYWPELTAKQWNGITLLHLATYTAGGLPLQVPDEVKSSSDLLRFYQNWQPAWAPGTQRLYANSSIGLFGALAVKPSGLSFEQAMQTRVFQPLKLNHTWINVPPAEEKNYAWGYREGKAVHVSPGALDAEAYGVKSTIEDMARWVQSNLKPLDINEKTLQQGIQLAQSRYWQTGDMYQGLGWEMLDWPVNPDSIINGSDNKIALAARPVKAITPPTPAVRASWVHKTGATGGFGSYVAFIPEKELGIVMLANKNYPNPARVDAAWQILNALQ
#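 AmpC (5.3 nM in the dispensed reagent) in 20 mM phosphate pH 7.0 with 0.01% (detergent screen) or 0.0001% Triton X-100 was preincubated with compounds for 15 min at room temperature. Nitrocefin was then added from an 800 uM solution, and hydrolysis was followed at 480 nm.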
# Sm TGR inh: blocks Schistosoma mansoni thioredoxin glutathione reductase. Q962Y6. purified TGR, DTNB reduction, TNB absorbance 405 nm. Potency, µM (highest dose often 114 µM), usual class: inhibitors. 360,000 compounds, 3% hits. AID 485364; also: nearly all actives have a fitted effect of over 60% in size
#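 TGR 20 nM + NADPH 100 uM (dispensed conc.), cpd preinc 15 min RT; start with NADPH (500 uM addition) then DTNB (15 mM addition). Kinetic TNB absorbance, 405 nm filter. Four-parameter Hill fit across titration.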
# AmpC inh detg: AmpC beta-lactamase inhibition with detergent present | AmpC hydrolysis of nitrocefin, absorbance 480 nm, 0.01% Triton | P00811 | 370,000 compounds, 0.041% hits | AID 485294 | Potency, µM (titrated, usually from 114 µM), hits mostly inhibitors; also: nearly all actives have a fitted effect of over 25% in size
#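 AmpC (5.3 nM in the dispensed reagent) in 20 mM phosphate pH 7.0 with 0.01% (detergent screen) or 0.0001% Triton X-100 was preincubated with compounds for 15 min at room temperature. Nitrocefin was then added from an 800 uM solution, and hydrolysis was followed at 480 nm.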
# Numbers stand for hits; i = inactive; ? = inconclusive; nt = no result shown; [ ] = remark or other dose. Calls follow the shape of the dose curve; as a rule, active = well fitted curve in the direction sought with a large enough effect; inconclusive = small, poorly fitted or top-dose-only effect, or another doubt; inactive = no such curve, though single readings can be large; an effect the other way counts as inactive or inconclusive.
SMILES,AmpC inh no detg,Sm TGR inh,AmpC inh detg
Cc1ccc(/C=C/C(=O)OCC(=O)NCc2cccs2)o1,i,nt,nt
CCN1CCN(C(=O)C2CC(=O)N(c3ccc(Cl)cc3)C2)CC1 (configuration not stated),i,i,i
Cc1cc(C(=O)OCC(=O)N(C)c2ccccc2)c2ccccc2n1,i,nt,nt
O=S(=O)(CCN1C=CC(C(F)(F)F)=NCC1)c1ccc(Cl)cc1Cl,i,25µM,i
CN(C)CCn1c2c(c(SCC(=O)Nc3cccc4ccccc34)nc1=O)CCC2,i,i,i
COc1ccc(C2CC(c3ccc(Br)cc3)=NN2C(=O)CCC(=O)O)cc1OC (configuration not stated),i,i,i
CCN1C(C(=O)c2ccccc2)=C(OC(=O)c2ccc(Cl)cc2)c2ccccc2S1(=O)=O,nt,i,i
CCCN(CCC)C(=O)c1c2c(nc3ccccc13)C(=O)N(C1CCCCC1)C2,nt,i,i
O=C1S/C(=C/c2ccc(N3CCOCC3)o2)C(=O)N1Cc1ccc(F)cc1,i,1µM,i
CCOc1cccc(N(C(=O)Cc2cccs2)C(C(=O)NC2CCCCC2)c2cccn2C)c1 (configuration not stated),i,i,i
COc1ccc(OC)c(NC2=C(c3ccccc3)C(=O)c3ccccc32)c1,nt,35.5µM,i
Cc1ccc(CN(C)C(=O)C2CCCN2C(=O)c2cccs2)o1 (configuration not stated),i,7.9µM,i
O=P(c1ccccc1)(c1ccccc1)c1nc(-c2ccc(Cl)cc2)oc1N1CCOCC1,i,i,i
O=C(CSc1nnc(C2CC2)n1-c1ccccc1)NCc1ccco1,i,?,i
O=C(Cn1nc(Cc2cccnc2)c2ccccc2c1=O)Nc1ccc(F)c(Cl)c1,nt,i,i
COc1cc(Cl)c(S(=O)(=O)N2CCCC2)cc1Cl,i,?,i
Cc1ccc2ncc(C(=O)NCc3ccccc3Cl)c(=O)n2c1,nt,i,i
COc1nc(N)c(S(=O)(=O)c2ccccc2C)cc1C#N,0.159µM,i,i
COc1cc(NC(=O)Cn2c(=O)ccc3cc(S(=O)(=O)N4CCCC4)ccc32)cc(OC)c1,nt,i,i
COc1cc(/C=C2\C(=O)ON=C2c2ccccc2)cc(Cl)c1O,i,7.1µM,?
NC(=O)C1CCN(C(=S)c2ccc(-c3ccc(Br)cc3)o2)CC1,i,i,i
C=CCN1C(C(=O)c2ccccc2)=C(OC(=O)COc2ccccc2)c2ccccc2S1(=O)=O,i,11.2µM,i
CCn1c(CNC(=O)c2ccc(OC)cc2)nnc1SCC(=O)Nc1cccc(C)c1C,nt,i,i
Cc1ccc2nc(C)cc(Cl)c2c1,i,i,i
O=C(CN1CCOCC1)Nc1ncc(Cc2cccc(Cl)c2)s1,i,i,i
SMILES,AmpC inh no detg,Sm TGR inh,AmpC inh detg
COc1ccc(OC)c(N2C(=O)NC(=O)/C(=C/c3ccc([N+](=O)[O-])s3)C2=O)c1,i,4µM,i
O=C(/C=C/N1CCOCC1)c1ccc(-c2ccccc2)cc1,i,?,?
O=C1NC(=O)N(Cc2ccc(F)cc2)C(=O)/C1=C\c1ccoc1,i,?,i
O=C(CNC(=O)c1ccc(Br)o1)Nc1ccc(F)c(S(=O)(=O)N2CCOCC2)c1,i,i,i
CSCCC(=O)N(C)CC1CCN(CCc2cccc(C(F)(F)F)c2)CC1,i,i,?
O=C1NC(=S)S/C1=C/c1ccc(N2CCOCC2)o1,i,3.5µM,i
CC(=O)Oc1cccc(N2C(=O)C3C4C=CC(CC4)C3C2=O)c1 (configuration not stated),i,44.7µM,i
O=S1(=O)NC(c2ccccc2)CC(CC2CCCCC2)O1 (configuration not stated),8.91µM,i,i
CCOc1cc(CNc2ccc(O)cc2)ccc1OCc1ccc(Cl)cc1,nt,45µM,i
COc1ccc(-n2cc3c(c2-c2cccc(Br)c2)c(=O)n(C)c(=O)n3C)cc1OC,nt,i,i
O=C(/C=C/c1ccco1)c1ccc(NC(=O)C23CC4CC(CC(C4)C2)C3)cc1,18µM,10µM,i
S=C1NNC2(CC3CC2C2CCCC32)NN1 (configuration not stated),i[11.4 µM],i,?
COc1ccccc1CCNC(=O)CCCn1c(=O)c2cccn2c2cccnc21,nt,i,i
COc1ccc(-c2cc(C(=O)Nc3cc(C(F)(F)F)ccc3Cl)no2)cc1,nt,i,i
Cc1c(C(=O)N(Cc2ccco2)Cc2ccccc2Cl)oc2ccc(F)cc12,nt,i,i

# From PubChem
